# An excerpt weighted towards active compounds, which were near 7.9% of everything screened.
# HCV inhibitor – inhibitors of hepatitis C virus infection. Huh7.5.1 HCVcc-Cre infection, luciferase reporter, 44 h. Potency, µM (highest dose often 41.8 µM), for inactives: at the top dose activity change, negative = inhibition, most hits filed as inhibitors. 3.4% of 340,000 active. AID 651820; note: potency is the fitted concentration of half-maximal effect; % is set by controls: 0 for no effect and ±100 for the full control effect
#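 Compounds are dispensed onto cells plated 4 h earlier at 1,000 per well, with HCVcc-Cre virus (about 0.5 moi) added next. Following 44 h of culture, luminescent signal is measured for 15 sec after 15 min with substrate at room temperature.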
# FMDV antiviral – blocks foot and mouth disease virus; FMDV antiviral cell-based qHTS; Potency, µM (top dose mostly 57.9 µM), inactives show at the top dose activity change, negative = inhibition, hits mostly inhibitors; 1.2% of 410,000 active; AID 1159524; calls by dose curve; tested in HEK293T cells; note: read-out not given here; potency is the fitted concentration of half-maximal effect; % is set by controls: 0 for no effect and ±100 for the full control effect; nearly all actives have a fitted effect of over 45% in size
# MARV entry inh – Marburg virus entry inhibition | Marburg virus pseudotyped entry inhibition, cell reporter | Potency, µM (titrated, usually from 37.8 µM), without a hit: top-dose activity change, negative = inhibition, most hits filed as inhibitors | 1.8% of 300,000 active; calls by dose curve; tested in HEK293 cells; note: potency is the fitted concentration of half-maximal effect; % is set by controls: 0 for no effect and ±100 for the full control effect
# HCMV antiviral – inhibitors of human cytomegalovirus | HFF cells, HCMV-luciferase reporter, 72 h; stronger effect = lower value | activity change, negative = inhibition, % at 57.5 µM | 4.5% of 410,000 active; in the data active = activity change below about -60%; inconclusive = no clear call, values can overlap the other calls; inactive = above about -39%; note: % is set by controls: 0 for no effect and ±100 for the full control effect
#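 Steps: HFFs plated, 16 h 37C; compounds added; HCMV-luciferase added to MOI 1 PFU/cell; 72 h 37C; OneGlo reagent, 5 min room temperature; luminescence read, normalized to controls.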
# Lassa entry inh – blocks Lassa virus binding to or entry into cells | Lassa virus pseudotype entry inhibition, cell reporter | 1.2% of 300,000 active | Potency, µM (highest dose often 37.9 µM), without a hit: at the highest dose activity change, negative = inhibition, most hits filed as inhibitors | AID 540256; calls by dose curve; tested in HEK293 cells; note: potency is the fitted concentration of half-maximal effect; % is set by controls: 0 for no effect and ±100 for the full control effect; nearly all actives have a fitted effect of over 50% in size
# HCV inh confirm – confirmation of hepatitis C virus inhibitors; shares compounds with HCV inhibitor; 78% of 640 active; Potency, µM (highest dose often 41.8 µM), for inactives: at the highest dose activity, negative = inhibition, hits mostly inhibitors; HCVcc-Cre infectious virus cell assay, luciferase, inhibition; note: potency is the fitted concentration of half-maximal effect; nearly all actives have a fitted effect of over 80% in size
# HCV cytotox – toxic to HCV host cells, flagging false HCV inhibitors | shares compounds with HCV inhibitor | HCV host cell line cytotoxicity counterscreen | Potency, µM (highest dose often 41.8 µM), without a hit: at the highest dose activity change, negative = cytotoxicity, usual class: inhibitors | 22% of 640 active;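 note: potency is the fitted concentration of half-maximal effect; 44 h compound exposure; % is set by controls: 0 for no effect and ±100 for the full control effect; nearly all actives have a fitted effect of over 55% in size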
# Active calls of the source: *; u = inconclusive; x = not tested or not shown; [ ] = remark or other dose. Unless noted, calls come from the whole dose curve; as a rule, active = well fitted curve in the direction sought with a large enough effect; inconclusive = small, poorly fitted or top-dose-only effect, or another doubt; inactive = no such curve, though single readings can be large; an effect the other way counts as inactive or inconclusive.
SMILES,HCV inhibitor,FMDV antiviral,MARV entry inh,HCMV antiviral,Lassa entry inh,HCV inh confirm,HCV cytotox
CCOC(=O)c1cc2c(=O)n3ccccc3nc2n(Cc2ccco2)c1=NC(=O)c1ccc(OC)cc1OC,u,21%,u,-27,0%,u,30%
CNc1nc(N/N=C/c2cc3c(cc2[N+](=O)[O-])OCO3)nc(Nc2ccccc2)n1,1µM*,u,16µM*,-99*,u,14µM*,31µM*
COc1ccc(-c2nc(CN3CCN(c4ncnc5ccccc45)CC3)c(C)o2)c(OC)c1,5µM*,20µM*,15µM*,-82*,u,5µM*,7.9µM*
CCC(=O)NC(c1cccs1)c1cc(Cl)c2cccnc2c1O (stereo not drawn),4µM*,-15%,x,u,x,7µM*,11µM*
C[C@@H]1CN([C@H](C)CO)C(=O)c2c(c3ccccc3n2C)-c2ccccc2CO[C@H]1CN(C)Cc1ccc(Oc2ccccc2)cc1,x,-22%,x,-19,x,x,x
COC(=O)C1=C(C)NC(C)=C(C(=O)OC)C1c1ccc2ccccc2n1,22%,-21%,u,63,-8%,x,x
COc1cc(/C=N/n2nnnc2Nc2ccccc2)cc(OC)c1OC,u,-16%,u,x,-13%,u,12%
Cc1cccc(Cn2c(COc3ccccc3)nc3ccccc32)c1,x,-22%,u,13,-1%[46.1 µM],x,x
COC(=O)c1cc2c(C)cc3ccc(C)cn3c-2c1C(=O)OC,4µM*,0%,1%,-21,-13%,11µM*,43%
S=C(NCCCN1CCOCC1)N1CCN(c2nc(-c3ccc(Cl)cc3)cs2)CC1,3.2µM*,13µM*,u,-91*,16µM*,7µM*,28µM*
COc1ccc(NC(=O)c2ccccc2OCc2c(C)noc2C)cc1OC,u,-14%,-5%,34,5%,u,15%
COc1ccc(OCc2cc(C(=O)N(C)Cc3cnccn3)no2)c(Cl)c1,x,29%,-6%,u,-15%,x,x
CC(C)N1CCC(N2CCN(Cc3ccc(-c4ccccc4Cl)o3)CC2CCO)CC1 (stereo not drawn),4µM*,-20%,u,-31,u,6.3µM*,28%
COc1ccc(NC2C(c3ccc(OC)cc3)=Nc3ccccc3-n3nnnc32)cc1 (stereo not drawn),x,x,x,-3,x,x,x
Cc1ccnc(NC(=O)CCCOc2cc(=O)n(C)c3ccccc23)c1,3.5µM*,4%,u,-101*,-39%,7.9µM*,u
CC(C)n1cc(/C=C(\C#N)S(=O)(=O)c2ccccc2)c2ccccc21,8.9µM*,4%,u,54,-12%,u,-13%
COc1ccc(-c2cc(C3CCN(CC(O)C(F)(F)F)CC3)[nH]n2)cc1 (stereo not drawn),-13%,-1%,x,-18,x,x,x
CC(NC(=O)c1cc2c(=O)n3ccccc3nc2n(CC2CCCO2)c1=N)c1ccccc1 (stereo not drawn),2.2µM*,10%,-26%[46.1 µM],-22,x,11µM*,28%
O=[N+]([O-])c1ccc(/C=[N+](\[O-])[C@@H]2CCCC[C@@H]2/[N+]([O-])=C/c2ccc([N+](=O)[O-])o2)o1,u,32µM*,u,-98*,u,u,u
C[C@@H]1CC[C@H]2C(=O)O[C@@H](COc3ccc(C(C)(C)C)cc3)CN2[C@H]1c1ccc(Br)cc1,x,x,u,x,-26%[14.3 µM],x,x
CC(=O)c1c(C)[nH]c(C(=O)Nc2cccc(S(=O)(=O)N3CCOCC3)c2)c1C,u,16%,13%,147,4%,x,x
COc1cc(OC)c(NC(=O)C(=O)CC(=O)c2ccc(C)cc2C)cc1Cl,3.5µM*,-11%,u,10,8.2µM*,14µM*,-14%
CCOc1cc(/C=C2/SC(=S)NC2=O)ccc1OC(=O)c1ccco1,3.5µM*,4%,0%[46.1 µM],0,11%,-15%,-10%
CC1(C)SC(=S)N(/N=C/c2cccnc2)C1N(O)C(=O)NC1CCCCC1 (stereo not drawn),7.9µM*,67%,-15%,1,0%,11µM*,-14%
CN1CCC(=C2c3ccccc3CCc3sccc32)CC1,u,u,x,x,x,3.1µM*,-23%
CCc1ccc(C(CNC(=O)c2ccc3c(=O)n(-c4ccccc4F)c(=S)[nH]c3c2)N(C)C)cc1 (stereo not drawn),5µM*,u,u,u,x,1.4µM*,31µM*
